This note sets out measurements from PubChem BioAssay (NCATS).

Results filed as inconclusive are left out. Activity calls are given as the source filed them. Calls follow the shape of the dose curve; as a rule, active = well fitted cell-killing curve with a large enough effect; inconclusive = small, poorly fitted or top-dose-only effect, or effect the other way; inactive = no such curve, though single readings can be large or run the other way.
Potency is read from the fitted curve at half-maximal effect.

A short description of the experiment: Quantitative High-Throughput drug screen in 47 multiple myeloma cell lines against the NCATS MIPE library collection: RPMI8226_ATCC cell viability assay (AID 1919871). Also: nearly all actives have a fitted effect of over 30% in size. As to conditions: RPMI8226 myeloma viability, CellTiter-Glo ATP luminescence, 48 h; series mostly up to 45.8 µM; viability (% of control): at the top concentration. The text has this:
PI: Beverly A. Mock Ph.D.
Laboratory of Cancer Biology and Genetics,
Center for Cancer Research, National Cancer Institute,
National Institute of Health, Bethesda, Maryland
Drug resistance and disease progression are common in multiple myeloma (MM) patients, underscoring the need for new therapeutic combinations. […] We hypothesized that effective combinations would reduce MYC expression and enhance p16 activity. […] These preclinical data identify potentially useful drug combinations for evaluation in drug-resistant MM and reveal potential mechanisms of combined drug sensitivity.
Described herein is the primary MIPE qHTS used to cherrypick compounds. Validated compounds were then further tested for potential synergistic activiy.
[1] Peat TJ, Gaikwad SM, Dubois W, Gyabaah-Kessie N, Zhang S, Gorjifard S, Phyo Z, Andres M, Hughitt VK, Simpson RM, Miller MA, Girvin AT, Taylor A, Williams D, D'Antonio N, Zhang Y, Rajagopalan A, Flietner E, Wilson K, Zhang X, Shinn P, Klumpp-Thomas C, McKnight C, Itkin Z, Chen L, Kazandijian D, Zhang J, Michalowski AM, Simmons JK, Keats J, Thomas CJ, Mock BA. Drug combinations identified by high-throughput screening promote cell cycle transition and upregulate Smad pathways in myeloma. Cancer Lett. 2023 Aug 1;568:216284. doi: 10.1016/j.canlet.2023.216284. Epub 2023 Jun 24. PMID: 37356470; PMCID: PMC10408729.
SEQUENCE No. (e.g., 1, 2, 3, etc.); […] (e.g., Cells, Incubation, Reagent, etc.); VALUE and DESCRIPTION.
1; Cells; 5 uL; white, solid bottom 1536-well Greiner assay plate.
2; Compounds; 23 nL; Kalypsis pin tool (Wako USA) equipped with a 1536-well pin head to transfer to the assay plates.
3; Incubation; 48 hours; 37C incubation.
4; Reagent;5uL; CellTiter Glo (Promega).
5; Detector; 425V; Luminescence; Viewlux PerkinElmer.
NOTES (numbers refer to Sequence numbers above)
1. The cell-based screening methods employed in this study were like those previously published. Briefly, the corresponding myeloma cell lines were screened in 1,536-well plates with 500 cells, 5-uL per well for inhibition of cell viability (assessed by measuring ATP levels with CellTiterGlo).
2. NCATS MIPE 4.0 library of approved and investigational drugs were added using the Kalypsis pin tool. Wells treated with DMSO only for 100% viability and media only for 0% viability were used as controls.
3. The assay plates were covered and incubated for 48 hours in a 37C, 5% CO2 incubator with controlled humidity.
4. After 48 hours, CellTilter-GloTM luminescent substrate mix (Promega) reagent was added to the assay plate and plates we incubated for 5 min at room temperature.
5. Signal was measured as median relative luminescence units on a ViewLux (PerkinElmer) multiplate reader.
[1] Heske CM, Davis MI, Baumgart JT, Wilson K, Gormally MV, Chen L, Zhang X, Ceribelli M, Duveau DY, Guha R, Ferrer M, Arnaldez FI, Ji J, Tran HL, Zhang Y, Mendoza A, Helman LJ, Thomas CJ. Matrix Screen Identifies Synergistic Combination of PARP Inhibitors and Nicotinamide Phosphoribosyltransferase (NAMPT) Inhibitors in Ewing Sarcoma. Clin Cancer Res. 2017 Dec 1;23(23):7301-7311. doi: 10.1158/1078-0432.CCR-17-1121. Epub 2017 Sep 12. PMID: 28899971; PMCID: PMC6636827.
On to `N=c1ccn2c(n1)O[C@H]1[C@@H](O)[C@@H](CO)O[C@H]12`, for which the “viability (% of control)” value is 116% (inactive). Same read-out and setting: the same measure for `C[C@H]1O[C@H](O[C@H]2[C@H](O)[C@@H](O)[C@@H](O[C@H]3[C@H](O)[C@@H](O)C(O)O[C@H]3CO)O[C@H]2CO)[C@H](O)[C@@H](O)[C@H]1N[C@H]1C=C(CO)[C@@H](O)[C@H](O)[C@@H]1O` (stereo not given in full): 140% (inactive); for `OCc1ccccc1O[C@@H]1O[C@H](CO)[C@H](O)[C@H](O)[C@H]1O`: 130% (inactive).

On to `COC(=O)[C@@H]1[C@H]2C[C@@H]3c4[nH]c5ccccc5c4CCN3C[C@@H]2CC[C@@H]1O`, for which the “viability (% of control)” value was 126% (inactive).

Regarding `CC(C)(O)[C@H]1CC[C@@](C)([C@H]2[C@@H](O)C[C@@]3(C)[C@@H]4C[C@H](O[C@@H]5O[C@H](CO)[C@@H](O)[C@H](O)[C@@H]5O)[C@H]5C(C)(C)[C@@H](O[C@@H]6OC[C@@H](O)[C@H](O)[C@@H]6O)CC[C@@]56C[C@@]46CC[C@]23C)O1`, the “viability (% of control)” value is 112% (inactive). `CCOC(=O)[C@@H](N)Cc1ccc(-c2cc(O[C@H](c3ccc(Cl)cc3-n3ccc(C)n3)C(F)(F)F)nc(N)n2)cc1`: the Potency is 20.9 µM (active). Consider `C[C@]12CC[C@@H]3c4ccc(O)cc4CC[C@H]3[C@H]1CC[C@H]2O`, for which the Potency is 18.7 µM (active). With `CC(=O)O[C@]1(C(C)=O)CC[C@H]2[C@@H]3C=C(C)C4=CC(=O)CC[C@]4(C)[C@@H]3CC[C@@]21C`, the Potency is 14.8 µM (active). In the case of `CC(=O)ON=C1C(c2c(O)[nH]c3cc(Br)ccc23)=Nc2ccccc21`, the Potency is 16.6 µM (active). `O=C(O)C(=O)Nc1cccc(C2=NN=N[N]2)c1`: the “viability (% of control)” value is 101% (inactive). For `O=C(C[C@@H]1CC=CCCC(=O)O[C@H](c2ccccc2)CNC1=O)NCc1ccc(Cl)cc1`, the “viability (% of control)” value was 110% (inactive). On to `CC1(C)O[C@@H]2C[C@H]3[C@@H]4CCC5=CC(=O)C=C[C@]5(C)[C@@H]4[C@@H](O)C[C@]3(C)[C@]2(C(=O)CO)O1`, for which the Potency was 0.0332 µM (active). Regarding `COc1ccc(C(C)=O)c(O)c1`, the “viability (% of control)” value is 123% (inactive).

For `Cn1cc(C2=C(c3c4n(c5ccccc35)CCC(CN)C4)C(=O)NC2=O)c2ccccc21` (stereo not given), the Potency was 18.7 µM (active). For `O=C(CCCCCCC(=O)Nc1cccnc1)NO`, the Potency was 16.6 µM (active). Turning to `c1cc(CN2CCCNCCNCCCNCC2)ccc1CN1CCCNCCNCCCNCC1`, the “viability (% of control)” value was 140% (inactive). Regarding `Cn1cc(-c2ccc3ncc(Cc4ccc5ncccc5c4)n3n2)cn1`, the “viability (% of control)” value is 114% (inactive).

As to `COc1ccnc2[nH]cc(C(=O)C(=O)N3CCN(C(=O)c4ccccc4)C[C@@H]3C)c12`, the “viability (% of control)” value was 111% (inactive).

For `C=CC[C@@H]1C=C(C)C[C@H](C)C[C@H](OC)[C@H]2O[C@@](O)(C(=O)C(=O)N3CCCC[C@H]3C(=O)O[C@H](C(C)=C[C@@H]3CC[C@H](O)[C@H](OC)C3)[C@@H](C)[C@@H](O)CC1=O)[C@@H](C)C[C@@H]2OC`, the Potency is 2.09 µM (active). For `O=c1ccn([C@@H]2O[C@H](CO)[C@H](O)[C@@H]2F)c(=O)[nH]1`, the “viability (% of control)” value is 114% (inactive). `CN[C@H]1[C@@H](O)[C@@H]2O[C@@H]3O[C@H](C)CC(=O)[C@]3(O)O[C@@H]2[C@@H](NC)[C@H]1O`: the Potency was 9.35 µM (active). On to `C[C@H](NCc1ccc2c(c1)nc(NC(=O)c1ccc(-c3cn[nH]c3)s1)n2CCc1ccccc1)C(C)(C)C`, for which the Potency was 2.96 µM (active). With `C=C1CCC2[C@](C)(CO)C(O)CC[C@]2(C)C1CC=C1C(=O)OCC1O` (stereo not given in full), the Potency is 0.0171 µM (active).

With `COc1cc2c(Nc3ccc(Cl)c(Cl)c3F)ncnc2cc1OCC1C[C@@H]2CN(C)C[C@H]2C1`, the Potency is 8.33 µM (active). Regarding `NC(=O)c1cccc(-c2cccc(OC(=O)NC3CCCCC3)c2)c1`, the “viability (% of control)” value was 128% (inactive). Consider `CCCCC(=O)O[C@]1(C(=O)CO)[C@@H](C)C[C@H]2[C@@H]3CCC4=CC(=O)C=C[C@]4(C)[C@@]3(F)[C@@H](O)C[C@@]21C`, for which the Potency is 0.0118 µM (active).

Regarding `CC(C)(O)CC[C@@H](O)[C@](C)(O)[C@H]1CC[C@@]2(O)C3=CC(=O)[C@@H]4C[C@@H](O)[C@@H](O)C[C@]4(C)[C@@H]3CC[C@]12C`, the “viability (% of control)” value was 90% (inactive). As to `CC(C)N(CC[C@H](c1ccccc1)c1cc(CO)ccc1O)C(C)C`, the “viability (% of control)” value is 107% (inactive). On the same count and under the same terms, for `Cn1cnc2c(F)c(Nc3ccc(Br)cc3F)c(C(=O)NOCCO)cc21` the value was 116% (inactive); for `Cc1ccc(O)c(C(CCN(C(C)C)C(C)C)c2ccccc2)c1` (stereo not given), 116% (inactive). Still for that read-out and setting: the same measure for `O=c1[nH]c(=O)n([C@H]2C[C@@H](O)[C@@H](CO)O2)cc1C=CBr`: 113% (inactive). Take `CN(C)c1ccc(C(=O)NCCCCCCC(=O)NO)cc1`: the Potency is 1.87 µM (active). The same measure, in the same setting: for `C[C@H](NC(=O)C(C#N)=Cc1cccc(Br)n1)c1ccccc1` the value was 4.18 µM (active). Turning to `CC[C@H]1OC(=O)[C@H](C)[C@@H](O[C@H]2C[C@@](C)(OC)[C@@H](O)[C@H](C)O2)[C@H](C)[C@@H](O[C@@H]2O[C@H](C)C[C@H](N(C)C)[C@@H]2O)[C@](C)(OC)C[C@@H](C)C(=O)[C@H](C)[C@@H](O)[C@]1(C)O`, the “viability (% of control)” value is 84.4% (inactive).

`Cc1cn([C@@H]2O[C@H](CO)[C@@H](O)[C@H]2F)c(=O)[nH]c1=O`: the “viability (% of control)” value is 112% (inactive). For `O=C(Nc1cccc(Nc2ncc(Br)c(NCCc3cnc[nH]3)n2)c1)N1CCCC1`, the Potency is 18.7 µM (active). Regarding `CC(C)[C@H](CO)Nc1nc(Nc2cccc(Cl)c2)c2ncn(C(C)C)c2n1`, the Potency was 26.4 µM (active).

Turning to `O=C1CSC(=O)N1C(CCc1ccncc1)COc1ccc(-c2cccc([N+](=O)[O-])c2)cc1` (stereo not given), the Potency was 7.43 µM (active).

On to `O=C(Nc1nnc(-c2ccco2)o1)c1cc(-c2ccccc2)nc2ccccc12`, for which the Potency was 13.2 µM (active). `CCCc1nc(C(C)(C)O)c(C(=O)O)n1Cc1ccc(-c2ccccc2-c2nn[nH]n2)cc1`: the “viability (% of control)” value is 117% (inactive).
